# Assay results reported in PubChem BioAssay AID686978 (National Center for Advancing Translational Sciences (NCATS), 2013).
# Screen size: about 420,000 compounds; about 64,000 (15%) were called active. Another 27% or so got no clear call; they are omitted. Calls come from the whole dose curve; as a rule, active = well fitted inhibition curve with a large enough effect; inconclusive = small, poorly fitted or top-dose-only effect; inactive = flat fitted curve, though single readings scatter. Only a sample is shown.
# Experiment: qHTS for Inhibitors of human tyrosyl-DNA phosphodiesterase 1 (TDP1): qHTS in cells in absence of CPT; note: nearly all actives have a fitted effect of over 55% in size
# Details: DT40 Tdp1-/- hTDP1 cells, no CPT, ATP luminescence, 48 h; activity change, negative = growth inhibition: at 46.2 µM (top of the series)
# In short: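 Chicken DT40 Tdp1-/- cells stably complemented with human TDP1 were seeded at 400 cells/well with DMSO in place of 20 nM camptothecin. After compound pinning, cells grew at least 48 hr at 37 °C; viability read by CellTiter-Glo luminescence.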
# % is set by controls: 0 for no effect and ±100 for the full control effect; potency is the fitted concentration of half-maximal effect.
SMILES,"activity change, negative = growth inhibition",Potency
CCCCCNC(=O)C(c1ccc(OC)cc1)n1c(=O)c(-c2ccccc2)nc2ccccc21 (configuration not stated),,20.6 µM (active)
O=C(O)/C=C/c1ccc2c(c1)OCCO2,2.37% (inactive),
Cc1cc(C(C)(C)C)oc1C(=O)N(CC(=O)NC1CCCC1)Cc1ccc(Cl)cc1,,14.1 µM (active)
Fc1cc(F)c2nc(N3CCOCC3)sc2c1,-0.301% (inactive),
COc1ccc(N)cc1NC(=O)CN1CCOCC1,-2.03% (inactive),
Oc1ccc(-c2csc(Nc3cccnc3)n2)cc1,,29.1 µM (active)
CCOc1ccc(C(CC(=O)O)NC(=O)Cc2ccccc2)cc1OC (configuration not stated),4.25% (inactive),
COc1ccc(-n2c(SCC(=O)OC(C)C)nnc2-c2ccccn2)cc1,-10.1% (inactive),
O=C(CSCc1ccc([N+](=O)[O-])cc1)NCCSCc1ccccc1,-0.761% (inactive),
CC(Cc1cccs1)NC(=O)NC1CCCCC1 (configuration not stated),-4.59% (inactive),
C[C@H](NC(=O)C1CCN(S(=O)(=O)c2ccccc2)CC1)C(=O)NCc1ccccc1,2.13% (inactive),
Cc1[nH]c(C)c(S(=O)(=O)N2CCC(C)CC2)c1C(=O)N1CCCC1,3.3% (inactive),
Cn1c(SCC(=O)NC2CCCCC2)nnc1-c1ccc(N)cc1,2.92% (inactive),
CC1=NOC(=O)/C1=C\c1ccccc1,-19.8% (inactive),
CC1CN(S(=O)(=O)c2cccc(C(F)(F)F)c2)CN1C(=O)N1CCOCC1 (configuration not stated),1.17% (inactive),
Cc1ccccc1-c1nc(C#N)c(NCc2ccco2)o1,-18.2% (inactive),
Nc1ncnc2c1ncn2[C@@H]1O[C@H](CNCc2cccn2-c2nccs2)[C@@H](O)[C@H]1O,-22.8% (inactive),
CC(C)OC(=O)C(C#N)c1nc2ccccc2nc1N1CCN(Cc2ccccc2)CC1 (configuration not stated),,23.1 µM (active)
O=C(NC1CCc2ccccc21)C12CN(Cc3ccccc3)CC1C(c1cccc([N+](=O)[O-])c1)=NO2 (configuration not stated),-28.8% (inactive),
O=C1CCCCC1C(=O)c1ccccc1 (configuration not stated),0.152% (inactive),
Cc1nnc(SCC(=O)NC2CCCC2)s1,-4.15% (inactive),
CCN(CC)C(=O)[C@H]1CC(CC(=O)NCc2ccco2)C(=O)N2CCc3c([nH]c4ccccc34)[C@]12C (some centres not stated),-17.4% (inactive),

SMILES,"activity change, negative = growth inhibition",Potency
COC(=O)Cc1ccc(OCC(=O)NC2CCCC2)cc1,0.278% (inactive),
O=S(=O)(NCCNS(=O)(=O)c1ccccc1)c1ccccc1,2.77% (inactive),
CCOC(=O)c1ccc(N2C(=O)CC(N3CCN(C(=O)c4ccccc4)CC3)C2=O)cc1 (configuration not stated),18.9% (inactive),
CSCC(NS(=O)(=O)c1ccc(C)cc1)C(=O)O (configuration not stated),-1.29% (inactive),
COCCN(C(=O)C(C)C)c1nnc(-c2ccc(C(C)(C)C)cc2)s1,,20.6 µM (active)
Cc1oc(-c2ccccc2Cl)[n+]([O-])c1C,,23.1 µM (active)
NC(=O)CC(NC(=O)Cc1cccc2ccccc12)c1ccc(NCc2cc(F)ccc2F)c([N+](=O)[O-])c1 (configuration not stated),,29.1 µM (active)
CCOc1ccc(NC(=O)N(CC(C)C)CC(C)C)cc1,-17.9% (inactive),
CCOC(=O)N1CCN(C(=O)C2CCN(S(=O)(=O)c3cc(Cl)ccc3OCC)CC2)CC1,-13.3% (inactive),
COC(=O)/C(=C1\Oc2ccc(C(C)(C)C)cc2S1)C(F)(F)F,-21.9% (inactive),
Cc1onc(-c2ccccc2Cl)c1C(=O)OCc1nnc(-c2ccccc2)o1,,23.1 µM (active)
CCCn1c(=S)[nH]c2ccc(C(F)(F)F)cc21,-22.6% (inactive),
COc1ccccc1NS(=O)(=O)c1ccc(C(=O)N2CCN(c3ccccc3O)CC2)cc1,,16.4 µM (active)
O=C(NC(=S)NC1CCS(=O)(=O)C1)c1cccc([N+](=O)[O-])c1 (configuration not stated),41.6% (inactive),
CCOCCCNC(=O)C(NC(=O)c1ccccc1O)c1ccccc1 (configuration not stated),-7.83% (inactive),
CC(C)N(C(=O)CSc1nnc(NC2CC2)s1)c1ccccc1,11.9% (inactive),
CN(Cc1ccccn1)Cc1nc(-c2ccc(Cl)cc2)no1,5.98% (inactive),
COc1ccc2c(c1)C(c1cccs1)=NNC(c1cccnc1)=N2,-18% (inactive),
COc1ccc2c(c1)CCc1c(C(=O)Nc3c(C)n(C)n(-c4ccccc4)c3=O)noc1-2,-24.4% (inactive),
O=S(=O)(NN=C1CCCCCCC1)c1ccc(Br)cc1,-1.76% (inactive),
CCS(=O)(=O)N1CCC(n2c(C)nc3cccnc32)CC1,-0.165% (inactive),
COc1ccc(C(C#N)Nc2ccc(C)cc2)cc1 (configuration not stated),-13.7% (inactive),

SMILES,"activity change, negative = growth inhibition",Potency
Cc1ccccc1C(=O)NNC(=O)CN1C(=O)c2ccccc2C1=O,16.1% (inactive),
COc1ccc(-c2nnco2)cc1OC,-8.54% (inactive),
COc1ccc(CN2CCCCC2C)cc1OC (configuration not stated),13.3% (inactive),
COc1ccc(-c2cc(C(F)(F)F)nc(S(C)(=O)=O)n2)cc1OC,,5.17 µM (active)
Cc1ccc(S(=O)(=O)NC(=O)c2cccc(C)c2)cc1,0.889% (inactive),
COc1cccc2c1cc1c(=O)n(CC(=O)N3CCN(c4cccc(Cl)c4)CC3)nc(C)n12,-0.785% (inactive),
COc1cccc(C(=O)Oc2cc(C)[nH]c(=O)c2[N+](=O)[O-])c1,-8.65% (inactive),
CCCN(CCC)S(=O)(=O)c1cc2c(cc1Br)CCN2C(=O)CC,,5.8 µM (active)
NC(=O)c1ccc(N2CCOCC2)nc1,22.6% (inactive),
COc1ccc(CNc2ncncc2-c2ccccc2C)c(OC)c1,-21.4% (inactive),
Cc1c(Cl)cnc(NC(=O)COC(=O)C2CCCC2)c1Cl,14.7% (inactive),
Cc1ccc(S(=O)(=O)N2CCCCC2)cc1C(=O)N1CCN(CCO)CC1,17.8% (inactive),
Cc1n[nH]c(=O)c2c(NC(=O)COC(=O)c3ncc(Cl)c(Cl)c3Cl)oc(C)c12,6.05% (inactive),
COc1cccc(-c2cccc(NC(=O)C3CCN(C4CCC4)CC3)c2)c1,3.26% (inactive),
COC(=O)C1[C@H]2SC(C)(C)C(C(=O)OC)N2C(=O)N1Cc1nc2ccccc2s1 (some centres not stated),-3.96% (inactive),
Cc1cccc(NS(=O)(=O)c2ccc(-c3cnc(C4CC4)o3)cc2)c1,,0.58 µM (active)
C=CCNC(=O)c1ccc2c3n(nc2c1)-c1ccc(C)cc1CO3,,18.4 µM (active)
CC1(c2ccc(Cl)cc2)NC(=O)N(CC(=O)c2ccc3c(c2)OCO3)C1=O (configuration not stated),-5.62% (inactive),
N#Cc1cccc(Nc2c3c(nc4ccccc24)CCCC3)c1,,25.9 µM (active)
Cc1cc(N2C(=O)C(=O)/C(=C(/O)c3ccccc3)C2c2cccc(Br)c2)no1 (configuration not stated),-12.7% (inactive),
COc1ccc(C(C(=O)NC2CCCC2)N(CCCO)C(=O)Cn2nnc(-c3ccc(C)o3)n2)cc1 (configuration not stated),-13% (inactive),
Cc1cccc(C)c1NC(=O)CNC(=O)c1c(C)nn(-c2ccccc2)c1C,-7.42% (inactive),

SMILES,"activity change, negative = growth inhibition",Potency
Cc1ccc2[nH]c(=O)c(CN(C)S(=O)(=O)c3cccc4nonc34)cc2c1,4.78% (inactive),
CC1(C(=O)NCc2ccc3c(c2)OCO3)CCN1C(=O)Cc1cccs1 (configuration not stated),-5.48% (inactive),
Cc1nn(-c2ccccc2)c(Cl)c1/C=N/NC(=O)c1nn(C)cc1[N+](=O)[O-],-28.7% (inactive),
CCn1c(CC(=O)Nc2ccccc2)nnc1SCC(=O)N1CCOCC1,-8.98% (inactive),
CN1CCN(C(=O)c2cnn(-c3ccccc3)c2NC(=O)c2ccc([N+](=O)[O-])cc2)CC1,4.52% (inactive),
Cc1ccc(C(=O)Nc2cc3c(cc2N2CCCC2)n(C)c(=O)c(=O)n3C)cc1,,20.6 µM (active)
Cc1c(Cl)cccc1NC(=O)NCc1ccc(C)n1C,-1.46% (inactive),
COc1cccc2c(=O)n(CC(=O)N3CCCCCC3)ccc12,-8.15% (inactive),
Cn1cc([N+](=O)[O-])c(C(=O)Nc2ccc3c(c2)OCCO3)n1,-10.6% (inactive),
Cc1csc(OCC(=O)Nc2ccc(C)c(C)c2)n1,-2.63% (inactive),
CCOC(=O)c1sc(N)c(C#N)c1COC(=O)C1=COCCO1,-11.9% (inactive),
Cc1ccc(NC(=S)N(Cc2ccco2)C(C)c2cccs2)cc1 (configuration not stated),12.8% (inactive),
Cc1nn(Cc2ccc(F)cc2)c(C)c1NC(=O)c1cccnc1Cl,0.0616% (inactive),
O=C(NCc1ccccc1)C(c1cccnc1)N(C(=O)c1csnn1)c1ccc(F)cc1 (configuration not stated),-2.72% (inactive),
Cc1ccc(-c2nc(Cn3c(=O)cc(-c4ccccc4)c4c(C)nn(C)c43)c(C)o2)cc1,-4.46% (inactive),
CCOc1c(OC)cccc1C(=O)NCC1(c2ccccc2)CCCC1,,6.51 µM (active)
CN(C(=O)c1cccc(NC(=O)C2CCN(C(=O)OC(C)(C)C)CC2)c1)C1CCC1,-24.9% (inactive),
CN1C(C(=O)NCC2CC2)CC2Cn3c(nc4ccccc43)C21 (configuration not stated),-5.86% (inactive),
c1ccc(CCN2CN=C(Nc3nc4ccccc4o3)NC2)cc1,-27.1% (inactive),
O=S(=O)(NCc1ccco1)c1cnc(Cl)c(Cl)c1,3.34% (inactive),
Cc1ccc2cc(CCNC(=O)c3c(-c4ccccc4Cl)noc3C)c(=O)[nH]c2c1,,18.4 µM (active)
CC(C)OCCCNC(=O)CN1C(=O)/C(=C/c2ccccc2F)Oc2ccccc21,,10.3 µM (active)

SMILES,"activity change, negative = growth inhibition",Potency
COc1cccc(NC(=O)N(C)C[C@@H]2Oc3ncc(Br)cc3C(=O)N([C@@H](C)CO)C[C@H]2C)c1,-25.5% (inactive),
COc1ccc(CCNC(=O)COC(=O)Cc2ccccc2F)cc1,-10.9% (inactive),
C(=N\N1CCN(c2ccccn2)CC1)/C1=C(N2CCOCC2)C(=C/c2ccccc2)/CC1,,16.4 µM (active)
Cc1ccc(S(=O)(=O)N2CCC(C(=O)OCC(=O)N3CC(=O)Nc4ccccc43)CC2)cc1,-1.96% (inactive),
CS(=O)(=O)Nc1ccc(C2=NN(S(C)(=O)=O)C(c3cccs3)C2)cc1 (configuration not stated),6.29% (inactive),
COc1ccc(F)cc1S(=O)(=O)Nc1ccc2c(c1)OCO2,-6.78% (inactive),
CCOCCc1c(O)nc(SCC(=O)NCc2ccco2)[nH]c1=O,-7.98% (inactive),
COc1ccccc1NC(=O)C(CC(=O)O)Cc1cc(C)cc(C)c1 (configuration not stated),3.58% (inactive),
COc1cccc(-c2nc(Nc3ccncc3)c3ccccc3n2)c1,,10.3 µM (active)
Cc1c(C(=O)O)nnn1-c1nonc1N,0.48% (inactive),
OC[C@@H]1CN(Cc2ccc3c(c2)OCO3)C[C@H](n2cnc3c(NCc4ccco4)ncnc32)O1,-9.44% (inactive),
Cc1ccc2[nH]cc(CCCN3C(=O)c4ccccc4C3=O)c2c1,-3.71% (inactive),
COC(C/C=C/C(=O)[C@@H](C)OCc1ccccc1)OC,,18.4 µM (active)
O=S(=O)(NCc1ccccc1)c1ccc(S(=O)(=O)N2CCCC2)cc1,-20.5% (inactive),
Cc1ccc(C(=O)CS(C)(=O)=O)cc1,-5.59% (inactive),
O=C(NN=Cc1ccccc1O)NN=Cc1ccccc1O,,5.8 µM (active)
O=C(COC(=O)Cn1[nH]c(=O)c2ccccc2c1=O)Nc1c(Cl)cccc1C(F)(F)F,-0.552% (inactive),
CCc1nnc(NC(=O)CSc2nc3ccccc3c(=O)n2CCCOC)s1,-14.5% (inactive),
O=C(COc1ccc([N+](=O)[O-])cc1Cl)Nc1ccc2[nH]c(=O)[nH]c2c1,-25.9% (inactive),
